Unmarked numbers belong to inactive results. Inconclusive results are not listed. The list shows a part of the results. Calls of active or inactive are those of the source. Unless noted, the call rests on the fitted dose curve; in most records, active means well fitted curve in either direction with a large enough effect (not every such curve was filed as active); inconclusive means small, poorly fitted or top-dose-only effect, or another doubt; inactive means flat fitted curve, though single readings scatter.

For assay [1], the target named is Lysosomal acid glucosylceramidase (Homo sapiens) (UniProt P04062). In words: Glucocerebrosidase-p2 (AID 348; in the data active means potency below about 10 µM; further: potency means the concentration at half of the fitted maximal effect). Conditions: purified GBA, blue fluorogenic substrate, 40 min. In a few lines:
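Normal human glucocerebrosidase (0.2 nM) with blue fluorogenic substrate (80 uM final) in citrate/phosphate pH 5.9 with 10mM sodium taurocholate, 0.01% tween-20; 40 min RT, NaOH/glycine stop; fluorescence Ex 365/Em 440; AC50 from a titration from 0.6 nM upwards.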

Assay [2] in a line: AP1 Signaling Pathway (AID 357).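 Further: ME-180 reporter cells stimulated with EGF at its EC50 level; on the % scale 0 is the no-effect control and ±100 the full control effect.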 Conditions: ME-180 AP-1-bla reporter, EGF-induced, beta-lactamase ratio, 5 h; at 7.69 µM (top of the series) unless noted. In a few lines:
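AP-1-bla ME-180 cells, Opti-MEM + 0.5% dialyzed FBS, plated overnight 37 °C. Cpd titration + EC50 EGF, 5 h 37 °C. CCF4 2.5 h RT; ex 405, em 460/530 ratio → %activity, AC50.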

Assay [3] concerns the target Cytochrome P450 1A2 (Homo sapiens) (UniProt P05177). Description: p450-cyp1a2 (AID 410; calls by dose curve; further: potency means the concentration at half of the fitted maximal effect). The procedure, abridged:
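O-Demethylation of luciferin 6' methyl ether by human CYP1A2 is monitored as luciferase luminescence. Substrate sits at Km (100uM); enzyme is 20nM. Values are scaled to 57 uM furafylline as maximal inhibition.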

The nature of assay [4]: NFAT Signaling Pathway (AID 444).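 Further: carbachol stimulus at about its EC50 of 1 µM final; on the % scale 0 is the no-effect control and ±100 the full control effect.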 The note with it: Jurkat NFAT-bla M1, carbachol, beta-lactamase ratio, 5 h; at 7.69 µM (top of the series) unless noted. The procedure, abridged:
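Read-out: CCF4 FRET ratio (460 nm/530 nm) after 1 h RT dye loading, used for %activity and AC50 from titration series. Cells: Jurkat NFAT-β-lactamase/M1 line, treated with compound plus 1 uM carbachol for 5 h, 37 °C.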

A short description of assay [5]: Stat Signaling Pathway (AID 446).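 Further: ME-180 cervical cancer cells given 40 pM IL-6 alongside compound; SIE-controlled beta-lactamase reporter measured as 460/530 nm FRET emission ratio; on the % scale 0 is the no-effect control and ±100 the full control effect.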 Conditions: ME-180 (cervical carcinoma) SIE beta-lactamase reporter, IL-6 stimulated, 5 h; at 7.69 µM (top of the series) unless noted. The procedure, abridged: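 FRET read-out (405 nm excitation, 460/530 nm emission) of a beta-lactamase reporter under a STAT-inducible element in ME-180 cervical carcinoma cells. Cells with compound receive 40 pM IL-6 for 5 h. Values are normalised to AC90 stimulation and AC90 JAK-inhibitor controls.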

Assay [6] concerns the target Glucocorticoid receptor (Homo sapiens) (UniProt P04150). In words: GR-GFP Redistribution (AID 450;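 active means compounds whose dose series gives a full or clear partial fitted curve of increased nuclear translocation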; further: potency means the concentration at half of the fitted maximal effect). Conditions: U2OS GR-GFP nuclear translocation, laser cytometry, 2 h.
Assay [7] has the same target. Description: GR-EFC Redistribution (AID 451; calls by dose curve; further: potency means the concentration at half of the fitted maximal effect). Conditions: CHO-K1 GR-EFC translocation, beta-gal luminescence, 2 h. The procedure, abridged: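 Translocation of GR-ED fusion to nuclear EA restores b-gal, read by luminescence after 1 h room-temperature detection. Engineered CHO-K1 biosensor cells, 1,000/well, exposed 2 h at 37 C to titrations up to 46 uM final.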
Assay [8] deals with Mitogen-activated protein kinase 10 (Mus musculus) (UniProt Q61831). Description: JNK3 AlphaScreen Assay (AID 530).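 Further: kinase came from lysate of stimulated human HepG2 cells; signal reports phosphorylation of biotinylated GST-cJun 1-79 at Ser73 with 10 µM ATP; on the % scale 0 is the no-effect control and ±100 the full control effect.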 The procedure, abridged:
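qHTS titrations with 15 min compound pre-incubation before adding ATP (10 uM final). Read-out: AlphaScreen of Ser73-phosphorylated biotin-GST-cJun using HepG2 lysate JNK3 activated by IL-1β and TNFα.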
Background: In Alpha technology, singlet oxygen from a donor bead excites a nearby acceptor bead.

Assay [9] in a line: qHTS Assay for Inhibitors of Fructose-1,6-bisphosphate Aldolase from Giardia Lamblia: Coupling assay counterscreen confirmation (AID 2795; active means well fitted inhibition curve with a large enough effect; further: on the % scale 0 is the no-effect control and ±100 the full control effect; nearly all actives have a fitted effect of over 55% in size). The procedure, abridged: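 Counterscreen, no aldolase: coupling enzyme reagent + cpd (up to 57.5 uM final), 10 min RT; add substrate + coupling system + AmpLite Red, 20 min RT; fluorescence ex 525/em 598 nm.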

Glucocorticoid receptor (Homo sapiens), sequence (P04150 whole entry, looked up, the tested form may be a part): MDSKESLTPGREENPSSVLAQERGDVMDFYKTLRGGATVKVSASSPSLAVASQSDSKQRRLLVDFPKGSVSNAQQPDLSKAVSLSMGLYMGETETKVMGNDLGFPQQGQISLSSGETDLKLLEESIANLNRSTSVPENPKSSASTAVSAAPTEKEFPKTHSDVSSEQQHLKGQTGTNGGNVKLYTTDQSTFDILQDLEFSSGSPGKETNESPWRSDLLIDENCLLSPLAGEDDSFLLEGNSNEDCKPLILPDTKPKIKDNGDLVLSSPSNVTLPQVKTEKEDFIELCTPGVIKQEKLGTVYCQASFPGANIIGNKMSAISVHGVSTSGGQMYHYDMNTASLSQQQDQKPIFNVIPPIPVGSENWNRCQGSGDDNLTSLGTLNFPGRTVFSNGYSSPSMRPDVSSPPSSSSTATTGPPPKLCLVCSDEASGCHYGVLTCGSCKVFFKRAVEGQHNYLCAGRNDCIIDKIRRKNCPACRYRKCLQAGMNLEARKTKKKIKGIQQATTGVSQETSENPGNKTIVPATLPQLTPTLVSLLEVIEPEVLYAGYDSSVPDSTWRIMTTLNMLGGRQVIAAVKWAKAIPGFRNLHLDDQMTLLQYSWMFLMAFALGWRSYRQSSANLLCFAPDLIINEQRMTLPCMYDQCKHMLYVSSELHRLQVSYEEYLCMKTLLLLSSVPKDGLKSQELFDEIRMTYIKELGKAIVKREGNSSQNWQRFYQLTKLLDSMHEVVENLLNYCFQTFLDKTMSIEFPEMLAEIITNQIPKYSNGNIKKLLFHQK
Cytochrome P450 1A2 (Homo sapiens), sequence (P05177 whole entry, looked up): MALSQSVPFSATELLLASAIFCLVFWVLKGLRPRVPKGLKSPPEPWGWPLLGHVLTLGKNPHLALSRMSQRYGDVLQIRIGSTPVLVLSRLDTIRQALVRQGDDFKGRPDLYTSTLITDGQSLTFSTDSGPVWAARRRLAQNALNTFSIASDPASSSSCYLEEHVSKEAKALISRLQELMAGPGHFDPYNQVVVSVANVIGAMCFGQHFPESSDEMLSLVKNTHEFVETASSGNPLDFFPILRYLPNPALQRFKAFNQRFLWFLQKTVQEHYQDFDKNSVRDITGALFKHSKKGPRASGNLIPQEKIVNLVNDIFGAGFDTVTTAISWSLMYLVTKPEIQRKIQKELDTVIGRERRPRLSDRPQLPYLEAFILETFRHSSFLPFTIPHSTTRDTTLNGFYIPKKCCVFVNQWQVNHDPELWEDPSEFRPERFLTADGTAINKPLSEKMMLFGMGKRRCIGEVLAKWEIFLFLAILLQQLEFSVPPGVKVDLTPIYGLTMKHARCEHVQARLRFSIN
Lysosomal acid glucosylceramidase (Homo sapiens), sequence (P04062 whole entry, looked up): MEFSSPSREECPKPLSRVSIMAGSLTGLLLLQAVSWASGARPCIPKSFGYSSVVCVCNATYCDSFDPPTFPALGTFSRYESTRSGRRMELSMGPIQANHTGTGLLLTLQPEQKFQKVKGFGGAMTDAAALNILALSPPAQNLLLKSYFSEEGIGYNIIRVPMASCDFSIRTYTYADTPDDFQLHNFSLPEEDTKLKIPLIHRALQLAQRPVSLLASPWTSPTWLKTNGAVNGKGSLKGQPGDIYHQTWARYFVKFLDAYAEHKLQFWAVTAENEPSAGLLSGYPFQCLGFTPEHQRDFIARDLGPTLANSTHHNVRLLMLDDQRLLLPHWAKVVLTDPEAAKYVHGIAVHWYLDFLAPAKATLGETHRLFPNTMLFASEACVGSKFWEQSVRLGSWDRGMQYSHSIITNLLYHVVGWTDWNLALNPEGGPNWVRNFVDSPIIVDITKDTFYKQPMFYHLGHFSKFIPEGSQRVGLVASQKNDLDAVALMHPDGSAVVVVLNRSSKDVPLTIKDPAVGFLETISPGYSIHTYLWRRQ

Take `Cc1nc2cnc(OCc3ccccc3)nc2n(Cc2ccc(F)cc2)c1=O`: the Potency is above 11.4 µM in [1], 7.94 µM (active) in [3], above 9.22 µM in assay [6] and above 46 µM in assay [7]. The activity change, negative = inhibition in assay [2] was -22.4%; in assay [4], -22.3%. Further, the activity, negative = inhibition in assay [5] was -3.29%. In assay [8], the Potency result is “inactive”.

As to `Cn1nnc(NC(=S)NC(=O)c2ccccc2)n1`, the result in [9] was inactive.

The values are drawn from PubChem BioAssay (NCATS).
